From PubChem BioAssay
A number with no mark means an inactive call. No rule for the calls is given here.

target: Pantothenate synthetase (Mycobacterium tuberculosis (strain ATCC 25618 / H37Rv)) (UniProt P9WIL5); experiment: Recombinant Mtb pantothenate synthetase (PanC) inhibitors, coupled enzyme, confirmatory (AID 375); conditions: coupled enzyme assay; at 10 µM, active compounds read high;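 also: 0% = full reaction with vehicle and 100% = no enzyme background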
Sequence (P9WIL5 whole entry, looked up): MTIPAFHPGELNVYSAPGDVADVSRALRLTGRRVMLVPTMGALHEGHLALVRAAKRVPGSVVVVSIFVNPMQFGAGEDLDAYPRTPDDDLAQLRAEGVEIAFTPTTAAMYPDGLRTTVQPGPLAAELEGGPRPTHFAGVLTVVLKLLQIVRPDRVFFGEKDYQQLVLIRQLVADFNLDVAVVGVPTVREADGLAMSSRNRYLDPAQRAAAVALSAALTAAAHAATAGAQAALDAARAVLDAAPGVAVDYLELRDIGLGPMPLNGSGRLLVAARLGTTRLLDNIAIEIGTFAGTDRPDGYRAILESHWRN

Row | Compound | inhibition
1 | COC(=O)c1ccc(COc2ccc(C3C4=C(CCCC4=O)Nc4onc(C)c43)cc2)cc1 (configuration not stated) | 0%
2 | O=C(COc1ccc(=O)n(-c2ccccc2)n1)Nc1ccccc1 | 0%
3 | COC(=O)Cc1c(C)nc2nc[nH]n2c1=O | 0%
4 | COc1ccc(N2CCN(C(=O)C(C)(C)Oc3ccc(Cl)cc3)CC2)cc1 | 0%
5 | O=C(CSc1nnc(-c2ccco2)c(-c2ccco2)n1)Nc1ccccc1 | 2%
6 | COC(=O)c1ccc(CSc2nnc(-c3ccncc3)o2)o1 | 0%
7 | CC(C)(C)C(=O)/C=C(\N)c1ccccn1 | 2%
8 | O=S(=O)(c1cccs1)N1CCN(Cc2nc3ccccc3s2)CC1 | 0%
9 | O=C(c1ccc2ccccc2n1)N1CCN(c2ccccc2)CC1 | 0%
10 | Cc1cc(C)n(-c2nc3c(c(=O)[nH]c(=O)n3C)n2Cc2ccc(F)cc2)n1 | 0%
11 | c1ccc(Cn2nnnc2CN2CCN(c3ncccn3)CC2)cc1 | 1%
12 | CN(c1ccccc1C(=O)NCC1CCCO1)S(C)(=O)=O (configuration not stated) | 2%
13 | C=CCn1c(SCC(=O)NC2CCCCC2)nnc1-c1sc(N)nc1C | 7%
14 | Nc1nc2ccccc2n1C(=O)CCc1ccccc1 | 0%
15 | COc1ccc(C2C(C(=O)N3CCC(C)CC3)c3ccccc3C(=O)N2C)cc1 (configuration not stated) | 0%
16 | COc1ccc(-c2ccc(Nc3ccc(S(=O)(=O)N4CCCC4)cc3)nn2)cc1OC | 11%
17 | O=C1OC2(c3ccccc3)C3CCCC2C13 | 3%
